Activity calls are given as the source filed them. Rule for the calls: active = hit-call score of the fitted dose curve at least 0.9, where 1 is the maximum; inactive = score below 0.9.
Assay: CEETOX_H295R_CORTISOL: CeeTox H295R High-throughput Steroidogenesis Assay for Cortisol (AID 2283438);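 note: cortisol secreted into medium quantified by LC-MS/MS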
Details: actives raise or lower the signal
Experimental: CEETOX_H295R is a cell-based, multiplexed-readout assay that uses H295R, a human adrenal gland cell line, with measurements taken at 48 hours after chemical dosing in a 96-well plate.CEETOX_H295R_CORTISOL is one of 23 assay component(s) measured or calculated from the CEETOX_H295R assay. It is designed to make measurements of hormone induction, a form of inducible reporter, as detected with absorbance signals by HPLC-MS-MS technology.Data from the assay component CEETOX_H295R_CORTISOL was analyzed into 1 assay endpoint. This assay endpoint, CEETOX_H295R_CORTISOL, was analyzed with bidirectional fitting relative to DMSO as the negative control and baseline of activity. Using a type of inducible reporter, gain or loss-of-signal activity using HPLC-MS-MS was used to understand synthesis of Cortisol in H295R cell line at 48hr of chemical exposure. To generalize the intended target to other relatable targets, this assay endpoint is annotated to the steroid hormone intended target family, where the subfamily is glucocorticoids.
Cell culture and media preparation procedures were conducted in accordance with OECD Test No. 456 guidelines, with minor modifications. H295R cells (ATCC CRL-2128) were expanded for 5 passages and frozen in batches in liquid nitrogen. Prior to the steroidogenesis assay, H295R cells were thawed and passed at least 4 times. The maximum passage was 10. Cells were maintained in a 1:1 mixture of DMEM/F12 supplemented with 5ml/L ITS+ Premix (BD Bioscience) and 12.5 ml/L Nu-Serum (BD Bioscience). After seeding cells into 96-well plates at 50-60% confluency, cells were allowed to adhere overnight. Prior to chemical testing, culture medium was replaced with 175 uL medium containing 10 uM forskolin to stimulate steroidogenesis for 48 hours. Following prestimulation, forskolin medium was replaced with medium containing test chemical solubilized in DMSO (ensuring a final concentration of 0.1% DMSO). Test chemicals were incubated for 48 hours, then the medium was removed and split into 2 vials containing approximately 75uL each, and stored at -80 C prior to hormone analysis. For steroid quantification, media samples were shipped to OpAns, LLC (Durham, NC) on dry ice, and samples were thawed to room temperature prior to liquid-liquid extraction. Steroid hormones were extracted from media samples using methyl tertbutyl ether (MTBE). An extra derivatization with dansyl chloride was included for estrogen (estrone and estradiol) detection only. Steroid hormones were separated by HPLC, eluted using a reverse phase C18 gradient with electrospray positive ionization, followed by quantification by tandem mass spectrometry (MS/MS). Data were acquired on a MassHunter Workstation Acquisition version B03.01 (Agilent Technologies, Inc.) and processed using MassHunter Quantitative Analysis for QQQ. Accuracy was determined for each hormone analyte from 3 standards to determine upper and lower limits of quantification (ULOQ and LLOQ, respectively) using a 7-point standard curve. Precision and accuracy of the extraction and quantification methods were calculated as the percent relative standard deviation (%RSD) of the spiked standards and percent spiked standard recovered, respectively. The goal was to achieve 100% accuracy (i.e., recover all spiked-in standard at quantification with minimal loss during run time) and good precision (i.e., have %RSD <15% to ensure reproducibility). Test medium was removed following chemical exposure, and cell viability was evaluated in the same wells by MTT. MTT procedures were as follows: after removal of test medium, 500 uL of 0.5 mg/ml of 3-[4,5-dimethylthiazol-2-y]2,5-diphenyltetrazoliumbromide solution was added to the cells. Following a 4-hour incubation at 37 C and 5% CO2 to allow formazan-crystal formation, the MTT solution was removed and blue formazan salt crystals were solubilized using 500uL anhydrous isopropanol with shaking for 20 minutes. […]

Row | Compound | AC50 | outcome
1 | Nc1ccc(-c2ccc(N)cc2)cc1 | 65.8 µM (active) | 
2 | Oc1ccc(Cl)cc1Cl |  | inactive
3 | CCOCCOC(C)=O |  | inactive
4 | Cc1cc(O)ccc1Cl |  | inactive
5 | Clc1ccc(C(c2ccccc2Cl)C(Cl)(Cl)Cl)cc1 (configuration not stated) |  | inactive
6 | CC1=C2C[C@H]3[C@@H](CC=C4C[C@@H](O)CC[C@@]43C)[C@@H]2CC[C@]12O[C@@H]1C[C@H](C)CN[C@H]1[C@H]2C |  | inactive
7 | CC#Cc1cc(C)nc(Nc2ccccc2)n1 |  | inactive
8 | CCC(=O)O[C@H]1CC[C@H]2[C@@H]3CCC4=CC(=O)CC[C@]4(C)[C@H]3CC[C@]12C | 30.7 µM (active) | 
9 | O=C(NC(=O)c1c(F)cccc1F)Nc1cc(Cl)c(OC(F)(F)C(F)F)c(Cl)c1 |  | inactive
10 | NS(=O)(=O)C(F)(F)C(F)(F)C(F)(F)C(F)(F)C(F)(F)C(F)(F)C(F)(F)C(F)(F)F |  | inactive
11 | c1cc2ccc3cccc4ccc(c1)c2c34 |  | inactive
12 | C[C@]12CCC(=O)C=C1CC[C@@H]1[C@@H]2CC[C@@]2(C)[C@H]1CC[C@]2(C)O | 7.76 µM (active) | 
13 | C=CC(N)=O |  | inactive
14 | Cc1cccc(C)c1N |  | inactive
15 | Cc1ccc(O)c(C)c1 |  | inactive
16 | CCSC(=O)N(CC)C1CCCCC1 |  | inactive
17 | ClC1=C(Cl)[C@]2(Cl)[C@@H]3[C@H]4C[C@H]([C@@H]5O[C@H]45)[C@@H]3[C@@]1(Cl)C2(Cl)Cl | 5.13 µM (active) | 
